Laboratory results: the supplement of paper PMC12636033
± gives the standard deviation of the averaged measurements. Whole data set: some 33,000 sequences, median “E-score (rank enrichment, -0.5 to 0.5)” near -0.0028, cut for the highest 2% near 0.23. Only a selection was taken, and the highest values are over-represented in it overall.

System: 2Sb-muMax20 (muMax20 with two 1,3-bis(methyl)benzene Cys staples, A13C/A17C and Q88C/A92C, C-terminal Lys)
Assay: PBM 8-mer E-score (E-score (rank enrichment, -0.5 to 0.5)); higher = stronger preferential binding
Procedure: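 Protein binding microarray (universal PBM chip covering all 10-mers in fixed probe flanks) with chemically synthesized human Max(13-93) bHLH-LZ analogs (not full-length Max) bearing noncanonical residues (hArg, Tha, Aib, Nle at 65) and aromatic Cys staples. Read-out per 8-mer (and its reverse complement): E-score (rank-based enrichment, -0.5 to 0.5) and Z-score of median probe intensity.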

Sequence | PBM 8-mer E-score
ATAAATAG | 0.111 ± 0.04
AATTTGTA | 0.0698 ± 0.0044
AGACCATG | -0.149 ± 0.029
ACAGGATA | 0.046 ± 0.059
GGAAATAC | -0.0227 ± 0.051
CACACGTC | -0.172 ± 0.057
AATACGTA | 0.231 ± 0.019
ATTAACAC | 0.239 ± 0.026
ATGTTTAC | 0.195 ± 0.0024
CATCGTTC | -0.12 ± 0.012
TAACTGGA | -0.0436 ± 0.0063
ATATGGGA | 0.13 ± 0.017
ATAAACGC | -0.0771 ± 0.058
ACACGAGT | 0.248 ± 0.044
CATATTAG | 0.132 ± 0.032
ATCTAGGG | 0.171 ± 0.013
CGCCACGC | -0.118 ± 0.0025
ATAAGGTA | 0.132 ± 0.044
AGTGGGGC | 0.0302 ± 0.058
ACGATGAG | 0.0498 ± 0.025
TCGCCCCA | 0.24 ± 0.018
CAGCGCGA | -0.0207 ± 0.052
AAAAGCTC | -0.0474 ± 0.048
ATTTGTTA | 0.187 ± 0.0095
CTATTATA | 0.0823 ± 0.013

Sequence | PBM 8-mer E-score
CATAGATG | -0.111 ± 0.065
GATAACTA | 0.237 ± 0.0032
ATCGCGAG | 0.151 ± 0.049
AGGGGGAG | -0.0302 ± 0.048
ATATTATC | 0.112 ± 0.0097
AGGTCCGA | -0.128 ± 0.028
ATATCCCC | 0.339 ± 0.025
ACAACAAA | 0.189 ± 0.045
ATATATAA | 0.221 ± 0.099
TTAAAGAA | 0.125 ± 0.032
ACTAATAG | 0.261 ± 0.027
ATGAGGGC | 0.0989 ± 0.0016
CCATTCCG | -0.0949 ± 0.02
GCATAACC | 0.0156 ± 0.029
ACATGGGA | 0.0654 ± 0.083
GGAATTCC | -0.26 ± 0.055
AACCTATA | 0.0842 ± 0.034
ATTCATAC | 0.276 ± 0.044
TGAATCAA | 0.0626 ± 0.026
CATCGGAC | -0.165 ± 0.033
AAGGTACT | -0.0359 ± 0.027
AACACGTG | 0.4538 ± 0.0037
GCCACTCC | -0.166 ± 0.023
AACTGTGA | -0.0892 ± 0.026
CCCCTTCA | 0.294 ± 0.014

Sequence | PBM 8-mer E-score
ACTTCTCT | -0.115 ± 0.094
ACCCATCA | 0.114 ± 0.044
CCGACAGG | -0.121 ± 0.008
ATTTCAGG | -0.054 ± 0.037
TACTTCAA | 0.265 ± 0.047
CAAACTAA | 0.0893 ± 0.026
CCCCGCCG | 0.161 ± 0.13
CTCCCCTA | 0.182 ± 0.019
CAACGTGG | 0.11 ± 0.044
AAATCTGG | -0.19725 ± 4.2e-05
ATAGGCAG | 0.165 ± 0.037
GACAATGC | 0.0134 ± 0.02
AGTATATA | 0.334 ± 0.041
TCTAGTCA | 0.105 ± 0.035
CGTACCCC | 0.246 ± 0.015
ACGATAAA | 0.014 ± 0.017
ACGTGGTC | 0.111 ± 0.0094
AAACCCTA | 0.244 ± 0.089
ACATATCG | 0.0421 ± 0.053
CTGTTTCC | -0.0107 ± 0.033
ATAAGGTC | 0.231 ± 0.014
GGGGATAC | 0.0267 ± 0.0099
ATATGAAA | 0.268 ± 0.017
AATTATTG | 0.262 ± 0.017
AGTTCGTA | -0.119 ± 0.064

Sequence | PBM 8-mer E-score
CATCCTAG | 0.0659 ± 0.037
CTAAATTA | 0.0224 ± 0.0043
CCCCAACC | 0.131 ± 0.087
ATTTTGTG | 0.0967 ± 0.078
CTTAATAA | -0.0695 ± 0.0064
TTAATTAA | 0.281 ± 0.08
GATGCGTA | 0.126 ± 0.054
AGGCATAG | 0.017 ± 0.038
GGAATGTA | 0.0875 ± 0.012
TACAGACA | 0.0665 ± 0.048
AACATGTG | 0.344 ± 0.044
ATGGCCGA | -0.0989 ± 0.12
AGCCCACA | 0.2403 ± 0.0014
TATATTAA | 0.158 ± 0.011
TCCATTAA | -0.0453 ± 0.043
ACGCACAA | 0.0307 ± 0.012
ATGGGGTG | 0.238 ± 0.0055
GCGACGCC | -0.126 ± 0.025
TAACGCGA | 0.0123 ± 0.0097
GGTATATA | 0.235 ± 0.013
AATACGGA | 0.0895 ± 0.071
GCCCACCC | 0.359 ± 0.045
ATGGCTAC | 0.106 ± 0.049
TCCCTGCA | 0.0481 ± 0.0088
AACAATAA | 0.133 ± 0.017

Sequence | PBM 8-mer E-score
ATAGGGCG | 0.138 ± 0.0092
CGCCTTCC | -0.134 ± 0.085
GTTAACTA | 0.207 ± 0.1
ACACGAGA | -0.125 ± 0.065
ACACGAGG | 0.0366 ± 0.063
CACCCCCA | -0.148 ± 0.025
AATATGTG | 0.139 ± 0.033
CCCCACAG | -0.09771 ± 0.00011
TGTTATAA | 0.261 ± 0.021
GCAATTGC | 0.031 ± 0.021
TTCCTCAA | -0.0714 ± 0.003
ATGGCCGC | -0.0812 ± 0.007
TATAAACA | 0.156 ± 0.011
ATGCCGCA | 0.0568 ± 0.0082
AAATAGAG | 0.114 ± 0.056
ACGCATAT | 0.246 ± 0.0099
ATAACGTG | 0.277 ± 0.022
CCTACCCG | -0.0857 ± 0.0032
ATCATAAG | 0.217 ± 0.062
CCAATCTC | 0.256 ± 0.024
CCTGTTAG | -0.0682 ± 0.013
AGGCCGCG | -0.113 ± 0.078
AGTGGGCA | 0.0757 ± 0.023
TATATCCA | 0.157 ± 0.048
AATATTAG | 0.178 ± 0.0068

Sequence | PBM 8-mer E-score
GGCACACA | -0.16 ± 0.044
CAAATTGG | 0.0841 ± 0.087
TGTTTCAA | 0.13 ± 0.063
TAAGGCTA | 0.0712 ± 0.066
GGCTACGA | -0.0832 ± 0.011
GAGTTAAC | 0.0742 ± 0.055
ATTATATA | 0.185 ± 0.047
AAATACCT | 0.11169 ± 4.2e-05
CATTGGGC | -0.173 ± 0.044
CACACCCG | -0.111 ± 0.0078
GATGACCC | -0.157 ± 0.019
CTAGTAAA | 0.11 ± 0.069
GTGTATTA | 0.244 ± 0.061
TATCAACA | 0.0969 ± 0.067
GGCATGCA | -0.0517 ± 0.02
GGACACAC | -0.0301 ± 0.051
AGTGTGGC | -0.0951 ± 0.025
AAGCTTCT | 0.104 ± 0.092
AGTACGTC | 0.257 ± 0.02
CAGCAGGC | -0.139 ± 0.04
AATTAATG | 0.239 ± 0.033
AAACCGTT | -0.108 ± 0.016
CCCGTGTC | -0.222 ± 0.044
CCGCCCAA | -0.0271 ± 0.08
ATTCGTCC | 0.232 ± 0.032

Sequence | PBM 8-mer E-score
ACGGCCAA | -0.0314 ± 0.0051
ATTACGAG | 0.164 ± 0.013
CTTGTATA | 0.164 ± 0.018
CATTGTAG | 0.033 ± 0.059
ATAATGTG | 0.159 ± 0.037
GACCTGGA | -0.164 ± 0.035
AATCACGT | 0.26 ± 0.025
AATCCGCA | -0.0479 ± 0.02
GACATGTA | 0.147 ± 0.021
ACCATAAC | 0.1 ± 0.012
CGAAGTCA | -0.106 ± 0.12
GGAAGTAA | 0.262 ± 0.0039
AAGTGGGC | 0.0223 ± 0.023
CCTATAGC | 0.264 ± 0.036
ACCCATAA | 0.25 ± 0.023
ACCCACCT | 0.13 ± 0.029
AATGCATC | 0.174 ± 0.028
CGAATCAG | -0.163 ± 0.065
AAACAAAT | 0.262 ± 0.056
GAAGGCGC | -0.0372 ± 0.063
CAATAACA | 0.232 ± 0.0098
CGATTGCA | -0.00806 ± 0.061
